CHRM1 PAM: positive allosteric modulators of human M1 muscarinic receptor. AID 588819. CHO-K1 hM1, Fluo-8 calcium fluorescence, ACh EC20; 0% = ACh EC20, 100% = maximal ACh. activation, % at 3 µM. 360,000 tested, 0.088% active. P11229; in the data active = activation above about 19%, passing the limit was not always enough
Target sequence (P11229 whole entry, looked up): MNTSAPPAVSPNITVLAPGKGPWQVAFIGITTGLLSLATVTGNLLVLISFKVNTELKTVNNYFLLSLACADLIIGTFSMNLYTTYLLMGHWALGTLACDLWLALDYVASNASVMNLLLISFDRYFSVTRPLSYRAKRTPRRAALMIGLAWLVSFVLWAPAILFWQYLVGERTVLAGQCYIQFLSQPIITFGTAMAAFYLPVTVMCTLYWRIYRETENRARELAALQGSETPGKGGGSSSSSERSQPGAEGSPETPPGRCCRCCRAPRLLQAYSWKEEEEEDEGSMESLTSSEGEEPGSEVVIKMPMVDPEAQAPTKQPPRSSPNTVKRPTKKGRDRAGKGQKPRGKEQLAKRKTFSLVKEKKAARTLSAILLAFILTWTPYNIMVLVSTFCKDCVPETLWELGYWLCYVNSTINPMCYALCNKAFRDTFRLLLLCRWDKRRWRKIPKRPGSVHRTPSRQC
M1 antag: blocks human M1 muscarinic receptor; CHO-K1 hM1, Fluo-8 calcium fluorescence, ACh EC80 antagonist; 360,000 tested, 1.3% active; inhibition, % at 3 µM;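 active = percent inhibition above its own plate's cutoff, namely the mean of that plate's compound wells plus 3 SD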;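 note: peak over basal fluorescence ratio during 140 s after agonist addition; 0% = ACh EC80 plus DMSO and 100% = DMSO alone without agonist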
CHO-K1 Ca antag: M1 antagonist counterscreen hit in parental CHO-K1 cells; ATP-induced calcium, Fluo-8 fluorescence; inhibition, % at 3 µM; 360,000 tested, 0.6% active; AID 602250;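 active = inhibition above a per-plate cutoff, the plate's mean sample inhibition plus 3 SD, cut at about 24% in these data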;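 note: 0% = DMSO plus EC80 ATP and 100% = DMSO alone without ATP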
M1 ag parental: counter-screen for M1 agonists: effect in parental CHO-K1 cells. activation, % at 3 µM. 360,000 tested, 0.48% active. Fluo-8 calcium fluorescence; scaled to maximal ATP response, vehicle zero; in the data active = activation above about 15%;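 note: untransfected CHO-K1 host cells lacking M1 receptor as counterscreen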
M1 PAM parental: nonselective activator or artifact in parental CHO-K1 calcium assay; ATP EC20, Fluo-8 calcium fluorescence; 0% at ATP EC20, 100% at ATP max; activation, % at 3 µM; 360,000 tested, 0.02% active;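 active = activation above the run cutoff, the mean activation of all test compounds plus 3 SD, cut at about 40% in these data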;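 note: peak over basal fluorescence ratio in a 140 s read after ATP addition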
M1 ag: agonists of human M1 muscarinic receptor | P11229 | activation, % at 3 µM | CHO-K1 hM1, Fluo-8 calcium fluorescence, agonist mode; 0% DMSO, 100% acetylcholine EC100 | 360,000 tested, 0.33% active;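 active = activation above the run's mean compound activation plus 3 SD, cut at about 16% in these data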;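 note: peak over basal fluorescence ratio within a 140 s kinetic read after compound addition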
* hit, by the source's call. This is a sample that favours compounds with a hit; in the whole collection about 2.4% have one here.

SMILES	CHRM1 PAM	M1 antag	CHO-K1 Ca antag	M1 ag parental	M1 PAM parental	M1 ag
CCn1c(NCc2ccco2)nc2ccccc21	7.5	-9.4	-6.2	1.9	11.2	-6.9
Cc1ccc(Cn2nc(C)c(NC(=O)CCCn3nc(C)c([N+](=O)[O-])c3C)c2C)cc1	3.7	-0.2	-18.5	0.3	-1.7	-3.6
COc1cc(C2C=C(c3cccs3)Nc3ncnn32)cc(OC)c1OC (centres undefined)	-1.8	7.9	3.5	19.7*	-2.1	12.2
NC(=O)C(CCCCN1CCCCC1)(c1ccccc1)c1ccccc1	-30.0	83.5*	-9.9	0.5	8.5	-8.4
CC(C)=CC(=O)N1CCC(n2nccc2NC(=O)CCc2ccccc2)CC1	-0.9	2.8	40.0*	0.1	6.9	-5.5
CCNc1nc(NC(C)C)nc(NS(=O)(=O)c2ccc(N)cc2)n1	7.5	3.0	27.0*	-0.2	-4.6	-2.2
Cc1ccc(OCC(=O)Nc2ccc3c(c2)OC(F)(F)O3)c([N+](=O)[O-])n1	-27.3	49.2*	-8.6	4.2	24.4	-13.6
Cc1ccc(N)cc1NC(=O)CN1CCOCC1	15.2	-15.5	-4.7	-0.2	-0.2	0.4
CC(=O)c1ccc(-n2cc(-c3ccc(C(C)(C)C)cc3)[n+]3c2SCCC3)cc1	-32.2	38.7*	-2.2	-0.2	12.4	-14.4
CC1CCC(C(C)C)C(OC(=O)Cn2c(-c3ccc(F)cc3)[n+](C)c3ccccc32)C1 (centres undefined)	-26.2	51.3*	22.8	0.9	-9.3	-10.6
CCCCCC1CC(=O)NC1(C(=O)OCC)C(=O)OCC (centres undefined)	-22.8	40.0*	0.3	3.0	-7.5	-1.0
O=C(CN1CCN(c2ccccn2)CC1)N1c2ccccc2Sc2ccc(C(F)(F)F)cc21	-27.2	30.9*	14.2	0.4	5.7	-6.7
COc1cccc(Nc2ncnc3ccc(Br)cc23)c1	-3.7	0.4	0.9	0.3	-12.2	-5.6
C[C@]12CCC(=O)C=C1[C@H](O)C[C@@H]1[C@@H]2[C@@H](O)C[C@@]2(C)[C@H]1CC[C@]2(O)C(=O)CO	-0.5	-24.7	33.2*	2.2	-8.4	-1.9
COc1ccc(Nc2ncc(C(=O)N3CCN(Cc4ccccc4)CC3)c3ccccc23)cc1	-10.7	32.1*	14.4	4.5	-5.0	1.1
CC1(C)NC(=O)N(CC(=O)OCC(=O)c2ccc(Cl)s2)C1=O	-0.9	-1.5	3.0	-0.4	-12.5	-0.4
O=C(CN1CCN(Cc2ccccc2Cl)CC1)N/N=C/C=C\c1ccccc1[N+](=O)[O-]	6.9	3.2	9.1	1.7	-9.2	-10.3
O=C(Nc1ccccc1N1CCOCC1)c1ccccc1NS(=O)(=O)c1ccc(F)c(F)c1	-1.5	-12.7	24.1*	8.9	-6.1	13.8
COc1ccc(Cl)cc1NC(=O)NCc1ccc2c(c1)OCO2	3.0	-4.8	-5.1	2.2	9.6	-3.0
CC1CCCCN1CC(=O)Nc1ccc(N2CCCCCC2)cc1 (centres undefined)	-27.1	7.3	-15.0	0.2	20.4	-15.1
CCOc1ccc(NS(=O)(=O)c2cc3c(cc2C)N(C)CCO3)cc1	-15.9	23.9	13.4	7.3	13.7	-0.7
CCCN1CCc2c(sc(NC(=O)C3CCN(S(=O)(=O)c4cccs4)CC3)c2C(N)=O)C1	-23.1	53.4*	28.8*	0.1	-36.5	-7.1
O=C1CCCN2N=C(SCC(=O)Nc3cccc(Cl)c3)SC2=N1	-8.1	9.2	1.0	16.1*	-1.1	-0.1
COc1ccc(/C=N/OCc2ccc(Br)cc2)c(OC)c1	16.2	-18.2	3.9	-0.7	-10.3	-1.3
CN(C)CCCN(Cc1ccccc1)C(=S)Nc1ccc(F)c(Cl)c1	-21.4	38.3*	-5.5	2.4	-9.8	-6.7
SMILES	CHRM1 PAM	M1 antag	CHO-K1 Ca antag	M1 ag parental	M1 PAM parental	M1 ag
O=C1N=NC(=O)N1c1ccccc1	-7.7	-22.7	4.4	-0.4	-9.1	-5.3
CC(NC(=O)c1cc(S(=O)(=O)N(C)C)ccc1Cl)c1ccc(-n2ccnc2)cc1 (centres undefined)	0.1	-1.0	-15.5	1.0	-4.3	-5.3
Cc1cc(C)n(S(=O)(=O)c2ccccc2[N+](=O)[O-])n1	4.1	-13.6	5.3	0.4	-3.7	-3.5
O=C(Nc1nc2ccccc2s1)C1CCN(S(=O)(=O)c2cc([N+](=O)[O-])ccc2Cl)CC1	-16.7	53.3*	40.3*	8.8	-19.7	-1.2
CCN=C1SC(C(=O)Nc2ccc(OC)cc2)CC(=O)N1CC (centres undefined)	-20.0	31.7*	19.2	5.4	0.5	-1.0
Cc1ccc(-c2nn(-c3ccccc3)cc2C=C2SC(=S)N(CCS(=O)(=O)O)C2=O)cc1	28.4*	-20.2	-3.7	0.3	11.0	0.4
CCC(C)[C@H]1COCCS(=O)(=O)N1Cc1ccc(Br)cc1 (some centres undefined)	-15.8	17.7	-13.3	-0.1	1.1	-10.4
CCN(CC)c1ccc(N=C2C=CC(=O)C=C2NC(C)=O)cc1	-8.2	8.1	-4.3	7.0	4.1	1.0
O=C(COC(=O)Cc1c[nH]c2ccccc12)NC1CCS(=O)(=O)C1 (centres undefined)	-8.4	27.2*	9.7	-0.1	-20.9	-1.7
CCc1ccc(NC(=O)CSc2nnc(CNC(=O)c3cccs3)o2)cc1	-2.4	4.8	4.1	2.8	-14.1	-3.0
Cc1cc(NS(=O)(=O)c2cc(Cl)sc2Cl)no1	10.9	-11.8	-12.9	0.2	2.5	-3.1
O=C1CCNCCN1[C@H](CO)c1ccccc1	7.6	-4.7	-8.5	0.4	13.0	-13.0
O=C(NCCc1cccc(F)c1)/C(=C/c1cccnc1)NC(=O)c1ccccc1	-0.3	8.0	9.2	0.4	-12.1	-4.8
